Compound activity as filed in PubChem.
CYP2C9 inh – human CYP2C9 inhibition | P11712 | CYP2C9 Supersomes, luciferin-H conversion, luminescence | inhibition, % at 5 µM | hit rate 20% among 96,000 | AID 777;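 active = blocking of liver enzyme CYP2C9 beyond about 50% at 5 µM, limit read from the data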
PostGolgi ctrl – inhibits growth of the yeast control strain | efflux-deficient yeast background strain, growth absorbance A615, 16 h | hit rate 5% among 98,000 | inhibition, % at 10 µM
PostGolgi yeast – growth inhibition of a yeast mutant, post-Golgi transport screen. hit rate 0.9% among 98,000. inhibition, % at 10 µM. post-Golgi transport phenotypic cell assay;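 also: yeast cells grown in 1536-well plates; yeast grown about 18 h at 30C before absorbance read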
CYP2C19 inhib – inhibitors of human CYP2C19; P33261; CYP2C19 Supersomes, luciferin-H EGE luminescence, 30 min; inhibition, % at 5 µM; hit rate 21% among 96,000; AID 778;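 active = CYP2C19 inhibition above a set limit at 5 µM in the primary screen, cut at about 50% in these data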;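 also: plate controls were negative control wells for no effect and 2.5 mM tranylcypromine positive control for full effect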
CYP2C9 activ – activators of human CYP2C9; recombinant CYP2C9, luciferin-H conversion, luminescence; stronger effect = higher value; factor 1 = untreated enzyme, 0 = blocked; activation factor at 5 µM; hit rate 1.4% among 96,000; AID 1024;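 active = activation factor of 2 or more for CYP2C9 at a 5 µM dose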;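 also: 0 = sulfaphenazole-blocked wells and 1 = vehicle-only wells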
CYP2C19 act – increases human CYP2C19 enzyme activity; recombinant CYP2C19, luciferin-H EGE luminescence; stronger effect = higher value; 0 = fully inhibited enzyme, 1 = untreated enzyme; P33261; activation factor at 5 µM; 96,000 tested, under 10 active;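 active = activation factor of at least 2 at 5 µM in the primary screen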;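 also: 0 = wells with 2.5 mM tranylcypromine and 1 = vehicle-only wells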
* = called active by the depositor; · = no result shown. The list is a sample of the results. Rule as the data show it, unless noted: active = inhibition above about 30%; inactive = the rest.

SMILES	CYP2C9 inh	PostGolgi ctrl	PostGolgi yeast	CYP2C19 inhib	CYP2C9 activ	CYP2C19 act
COc1ccc(N2CC(C(=O)NCCCN3CCOCC3)CC2=O)cc1 (configuration not stated)	13	-2	5	1	0.9	1
COC(=O)c1ccc(-c2nc3cc(Cl)c(N)cc3s2)cc1	11	9	0	60*	0.9	0.4
Cc1ccc(C)c(NC(=O)Cn2nc(C(F)(F)F)cc2C2CC2)c1	-16	-6	-5	49	1.2	0.5
CN1C(=O)c2ccc(S(=O)(=O)c3ccc(C(=O)O)cc3)cc2C1=O	-2	-3	3	-4	1	1
O=C(Oc1ccc(Cl)cc1)c1ccc2nccnc2c1	-4	0	-5	3	1	1
O=C(O)c1cnc(-c2ccccc2)nc1Sc1ccc(Cl)cc1Cl	53*	30	-4	-7	0.5	1.1
O=C(O)CCNS(=O)(=O)c1ccc(Oc2ccccc2Cl)cc1	17	0	16	2	0.8	1
O=C(NCCc1ccccc1)C1CCN(S(=O)(=O)c2cccc3nonc23)CC1	-128	0	-6	19	2.3*	0.8
CCOc1ccc(C(C)=O)cc1CC(C(N)=O)C(N)=O	9	2	3	3	0.9	1
COc1cc(OC)cc(C(C(=O)NCc2ccccc2)N(Cc2ccco2)C(=O)c2ccno2)c1 (configuration not stated)	60*	25	-1	69*	0.4	0.3
COc1ccc2c(c1)C(c1ccccc1)=NNC(c1ccco1)=N2	16	-3	5	27	0.8	0.7
Cc1cccc(C)c1NC(=O)c1c(C)nn(-c2ccccc2)c1Cl	44	6	10	51*	0.6	0.5
Fc1ccc(CSc2nc3ncccc3[nH]2)cc1	51*	3	-9	82*	0.5	0.2
Cc1nn(Cc2cccc(C(=O)N3N=C(C(F)F)CC3(O)C(F)F)c2)c(C)c1[N+](=O)[O-] (configuration not stated)	85*	5	-3	78*	0.1	0.2
N#C/C(=C\c1cc(Cl)cc(Cl)c1O)C(=O)NC1CCCCC1	-18	17	-9	0	1.2	1
CC(C)(CSc1nncn1N)NS(=O)(=O)c1ccc(Cl)cc1	51*	8	-4	95*	0.5	0.1
COc1ccc(OC)c(S(=O)(=O)NCc2ccccc2)c1	-16	3	-2	96*	1.2	0
O=c1cc(O)c2c(=O)[nH]c(=O)n(-c3ccccc3)c2[nH]1	8	1	5	-5	0.9	1.1
CCCCCn1c(C(Cc2ccccc2)NC(=O)COC)nc2ccccc21 (configuration not stated)	42	25	-3	63*	0.6	0.4
COC(=O)COc1ccc(NC(=O)C2CCCO2)cc1 (configuration not stated)	4	1	-11	18	1	0.8
COC(=O)c1cc2sc(Cl)cc2n1CC(=O)Nc1ccc(OC)c(OC)c1OC	9	-1	4	27	0.9	0.7
CS(=O)(=O)N(CC(=O)N1CCCCCC1)c1cccc(Br)c1	41	-1	-17	77*	0.6	0.2
Cn1c(SCC(=O)OCc2ccccc2)nnc1-c1ccco1	3	-4	3	18	1	0.8
O=C(CCNS(=O)(=O)c1ccc(Cl)cc1)NCc1cccnc1	24	-9	-1	44	0.8	0.6
CC1(C)NC(=O)NC2(C)NC(=O)NC(C)(C)C12 (configuration not stated)	-16	4	6	-12	1.2	1.1
SMILES	CYP2C9 inh	PostGolgi ctrl	PostGolgi yeast	CYP2C19 inhib	CYP2C9 activ	CYP2C19 act
CCOC(=O)c1nnc(-c2cccs2)nc1NC(C)C	-1	9	14	-2	1	1
Cc1nc2c(-c3ccccc3)c(C)nn2c(C)c1CCC(=O)O	24	9	-2	27	0.8	0.7
CC(C)(C)c1nc(N2CCN(C(=O)c3ccco3)CC2)c2nnn(Cc3ccccc3)c2n1	24	12	4	2	0.8	1
Cc1cc(C)c(S(C)(=O)=O)c(Oc2ccc(C(C)(C)C)cc2)n1	86*	0	15	35	0.1	0.6
c1ccc(C2C3=C(CCCC3)Nc3ncnn32)cc1 (configuration not stated)	-13	-1	1	-2	1.1	1
COc1ccc(OCC(=O)OCC(=O)NCc2ccco2)cc1	5	5	3	0	1	1
